Reference: ChEMBL document CHEMBL4513154, “CO-ADD screening of Jain University (India) compounds”
Results with a measured potency or affinity are listed apart.

Tests used:
[1] = system: Klebsiella pneumoniae; conditions: Concentration 32 ug.mL-1; ASSAY_TEST Inhibition of Bacterial Growth; detection method Absorption (OD600); MEDIA CAMHB; plate type 384well; NBS; CORNING #3640; time 18 hr
[2] = system: Candida albicans; conditions: 32 ug/mL
[3] = system: Cryptococcus neoformans; conditions: Concentration 32 ug.mL-1; ASSAY_TEST Inhibition of Fungal Growth; detection method Resazurin; Absorption (OD600-OD570); plate type 384well; NBS; CORNING #3640

| Structure (SMILES) | Inhibition [1] | Inhibition [2] | Inhibition [3] |
| --- | --- | --- | --- |
| Clc1ccc(Cn2c(-c3cscn3)nc3c(Cl)cccc32)cn1 | 14.39% | 1.41% | -19.98% |
| Clc1ccc2c(c1)nc(-c1cscn1)n2Cc1ccc(Cl)nc1 | -1.17% | 2.99% | -29.64% |
| Clc1ccc(Cn2c(-c3cscn3)nc3ccccc32)cn1 | 12.39% | 0.69% | -39.39% |
